ChEMBL document CHEMBL3433997, “St. Jude Leishmania screening dataset” (2016)

Target: Hexose transporter 1 (Plasmodium falciparum) (UniProt O97467)
Test: ST_JUDE_LEISH: Cytotoxicity at 2uM final concentration against transgenic Leishmania Mexicana promastigotes LmPfHT that are glucose transport deficient and complemented with the Plasmodium falciparum hexose transporter. Activity is measured by DNA content using SYBR green in vitro
Type: functional

SMILES | inhibition [%]
CC(C)N(Cc1cnc(N)c(C#N)n1)c1ccc(Cl)c(Cl)c1 | 2.68
CC(C)(CN)c1cc(-c2ccc(Cl)c(O)c2)c(-c2ccncc2)o1 | 3.22
Cc1ccc2nc(C)cc(N/N=C/c3cccc([N+](=O)[O-])c3)c2c1 | 4.99
CC(C)c1ccc2oc(-c3ccc(NC(=O)c4ccc([N+](=O)[O-])o4)cc3)nc2c1 | 10.2
COc1ccc(-c2cnc(N)c(-c3ccc(C(N)=O)cc3)c2)cc1OC | 3.4
S=C(NCCCCCN1CCC(c2c[nH]c3ccccc23)CC1)Nc1cc(Cl)cc(Cl)c1 | -0.55
Cc1cccc2nc(-c3ccc(-c4cccc(NC(=O)CCc5c[nH]cn5)c4)s3)[nH]c12 | 2.05
CN1CCN(CCCN(Cc2csc(-c3ccc(CNCc4ccccc4)cc3)n2)C(=O)c2cc(F)cc(F)c2)CC1 | 2.02
CC(O)CNc1nc2ccccc2n1CC(=O)Nc1cccc(C(=O)Nc2cccc(C(F)(F)F)c2)c1 (stereo not drawn) | 1.81
Cn1cc(Br)c(-c2cccc(Nc3ccnc4cc(-c5nccs5)ccc34)c2)n1 | 2.34
CC(C)(C)c1ccc2[nH]c(-c3ccc(/C=C/C(=O)NCc4cccc(C(F)(F)F)c4)cc3)nc2c1 | 5.66
CCCCCCC(C)c1cc(OCCN(CC)CC)c2c(c1)OC(C)(C)C=C2c1ccncc1 (stereo not drawn) | 0.33
COc1ccc2nccc([C@@H](O)CN3CCC(NCc4cc5cc(C)ccc5s4)CC3)c2c1 | 46
O=C(NCc1ccc(Cl)c(Cl)c1)c1ccc(C2CCCN(Cc3ccc4[nH]cnc4c3)C2)cc1 (stereo not drawn) | 9.77
CS(=O)(=O)c1ccc(CCNCc2ccc(-c3cccc(-c4nc5ccccc5[nH]4)c3)cc2)cc1 | 0.65
COc1cccc(Nc2nc(N)c3ccccc3n2)c1 | 18.8
CCCNC(=O)c1cncc(-c2ccc(CNC3Cc4ccccc4C3)cc2)c1 | 0.51
CCN(Cc1ccc(-c2ccc(C(F)(F)F)cc2)cc1)C(=O)Cn1c(SCc2cccc(F)c2F)cc(=O)c2cc(CN3CCCCC3)ccc21 | 0.7
Cc1ccc(Nc2c3ccccc3nc3ccc(C)cc23)cc1 | 7.1
CC1(C)NC(N)=NC(=N)N1OCCCc1ccc(Cl)cc1Cl | 1.95

SMILES | inhibition [%]
OCC1CCN(Cc2cccc(-c3ccc(-c4nc5cc(C(F)(F)F)ccc5[nH]4)cc3)c2)CC1 | 0.48
COc1ccc(Nc2nccc(N3CCC(NC(=O)C(C)c4ccc(Cl)cc4)C3)n2)cc1 (stereo not drawn) | 0.96
O=C(CSc1nccn1Cc1ccco1)Nc1cc(C(F)(F)F)ccc1Cl | 10.5
CCOc1cc(C(=O)NCCN(C(C)C)C(C)C)ccc1-c1nc2cc(Cl)ccc2[nH]1 | 1.66
O=C(NC1CCN(Cc2ccccc2)CC1)c1ccc(-c2nc3cc(Cl)c(Cl)cc3[nH]2)c(F)c1 | 9.26
Cc1cc(O)c2c(c1)OC(C)(C)C=C2C1=CCN(Cc2ccccc2)CC1 | 6.87
O=C(Nc1ccc(Cl)c(C(F)(F)F)c1)Nc1ccc(Cl)c(C(F)(F)F)c1 | 1.04
NC(=O)c1sc(-n2cnc3ccccc32)cc1OCc1ccccc1[N+](=O)[O-] | 7.21
Cc1ccc(/C=C/C(=O)NC2CCC(N3CCC(c4ccccc4C)CC3)CC2)cc1C (stereo not drawn) | 4.56
O=C(NC1CCN(c2ccnc3cc(Cl)ccc23)C1)c1ccc(C(F)(F)F)cc1 (stereo not drawn) | 3.66
COc1ccc(Nc2nccc(N3CCC(NC(=O)Nc4cccc(C(C)=O)c4)C3)n2)cc1 (stereo not drawn) | 0.98
Cc1cccc2nc(-c3ccc(-c4cccc(CNC(C)C)c4)s3)[nH]c12 | 1.37
Cc1cc(-c2cccc(CNCCc3ccc(Cl)cc3)c2)cnc1N | 6.59
Cc1ccc2nc(Cl)c3cc(C(=O)NCCCN4CCCC4)sc3c2c1 | 10.2
Cc1ccc(N2C(N)=NC(N)=NC2(C)C)cc1Cl | 8.8
CCCc1cc(Cc2cnc(N)nc2N)cc(CCC)c1OC | 1.27
CC(C)(C)c1cc2cc(Nc3ccnc4cc(-c5nccs5)ccc34)ccc2[nH]1 | 7.87
COc1ccc(O)c(C(=O)c2cc(C(=O)NC3CCCCC3)c(=O)n(C3CCCCC3)c2)c1 | 4.33
CCN(CC)CCOc1ccc(C(O)(C#CC(O)(c2ccc(C)cc2)c2ccc(OCCN(CC)CC)cc2)c2ccc(C)cc2)cc1 (stereo not drawn) | 8.63

Target: Glucose transporter (Leishmania mexicana) (UniProt O61059)
Test: ST_JUDE_LEISH: Cytotoxicity at 2uM final concentration against transgenic Leishmania Mexicana promastigotes LmGT2 that are glucose transport deficient and complemented with the L. Mexicana glucose transporter 2. Activity is measured by DNA content using SYBR green in vitro
Type: functional

SMILES | inhibition [%]
CC(C)N(Cc1cnc(N)c(C#N)n1)c1ccc(Cl)c(Cl)c1 | 2.67
CC(C)(CN)c1cc(-c2ccc(Cl)c(O)c2)c(-c2ccncc2)o1 | 1.62
Cc1ccc2nc(C)cc(N/N=C/c3cccc([N+](=O)[O-])c3)c2c1 | 1.37
CC(C)c1ccc2oc(-c3ccc(NC(=O)c4ccc([N+](=O)[O-])o4)cc3)nc2c1 | 4.26
COc1ccc(-c2cnc(N)c(-c3ccc(C(N)=O)cc3)c2)cc1OC | 5.07
S=C(NCCCCCN1CCC(c2c[nH]c3ccccc23)CC1)Nc1cc(Cl)cc(Cl)c1 | 0.49
Cc1cccc2nc(-c3ccc(-c4cccc(NC(=O)CCc5c[nH]cn5)c4)s3)[nH]c12 | 1.67
CN1CCN(CCCN(Cc2csc(-c3ccc(CNCc4ccccc4)cc3)n2)C(=O)c2cc(F)cc(F)c2)CC1 | 1.42
CC(O)CNc1nc2ccccc2n1CC(=O)Nc1cccc(C(=O)Nc2cccc(C(F)(F)F)c2)c1 (stereo not drawn) | 4.48
Cn1cc(Br)c(-c2cccc(Nc3ccnc4cc(-c5nccs5)ccc34)c2)n1 | 4.06
CC(C)(C)c1ccc2[nH]c(-c3ccc(/C=C/C(=O)NCc4cccc(C(F)(F)F)c4)cc3)nc2c1 | 2.22
CCCCCCC(C)c1cc(OCCN(CC)CC)c2c(c1)OC(C)(C)C=C2c1ccncc1 (stereo not drawn) | -1.02
COc1ccc2nccc([C@@H](O)CN3CCC(NCc4cc5cc(C)ccc5s4)CC3)c2c1 | 21.9
O=C(NCc1ccc(Cl)c(Cl)c1)c1ccc(C2CCCN(Cc3ccc4[nH]cnc4c3)C2)cc1 (stereo not drawn) | 6.17
CS(=O)(=O)c1ccc(CCNCc2ccc(-c3cccc(-c4nc5ccccc5[nH]4)c3)cc2)cc1 | -0.73
COc1cccc(Nc2nc(N)c3ccccc3n2)c1 | 7.62
CCCNC(=O)c1cncc(-c2ccc(CNC3Cc4ccccc4C3)cc2)c1 | -1.1
CCN(Cc1ccc(-c2ccc(C(F)(F)F)cc2)cc1)C(=O)Cn1c(SCc2cccc(F)c2F)cc(=O)c2cc(CN3CCCCC3)ccc21 | 5.02
Cc1ccc(Nc2c3ccccc3nc3ccc(C)cc23)cc1 | 2.9
CC1(C)NC(N)=NC(=N)N1OCCCc1ccc(Cl)cc1Cl | 2.33

SMILES | inhibition [%]
OCC1CCN(Cc2cccc(-c3ccc(-c4nc5cc(C(F)(F)F)ccc5[nH]4)cc3)c2)CC1 | 1.4
COc1ccc(Nc2nccc(N3CCC(NC(=O)C(C)c4ccc(Cl)cc4)C3)n2)cc1 (stereo not drawn) | 1.34
O=C(CSc1nccn1Cc1ccco1)Nc1cc(C(F)(F)F)ccc1Cl | 9.28
CCOc1cc(C(=O)NCCN(C(C)C)C(C)C)ccc1-c1nc2cc(Cl)ccc2[nH]1 | 3.92
O=C(NC1CCN(Cc2ccccc2)CC1)c1ccc(-c2nc3cc(Cl)c(Cl)cc3[nH]2)c(F)c1 | 9.86
Cc1cc(O)c2c(c1)OC(C)(C)C=C2C1=CCN(Cc2ccccc2)CC1 | 5.88
O=C(Nc1ccc(Cl)c(C(F)(F)F)c1)Nc1ccc(Cl)c(C(F)(F)F)c1 | 2.07
NC(=O)c1sc(-n2cnc3ccccc32)cc1OCc1ccccc1[N+](=O)[O-] | 6.48
Cc1ccc(/C=C/C(=O)NC2CCC(N3CCC(c4ccccc4C)CC3)CC2)cc1C (stereo not drawn) | 1.93
O=C(NC1CCN(c2ccnc3cc(Cl)ccc23)C1)c1ccc(C(F)(F)F)cc1 (stereo not drawn) | 0.57
COc1ccc(Nc2nccc(N3CCC(NC(=O)Nc4cccc(C(C)=O)c4)C3)n2)cc1 (stereo not drawn) | 3.49
Cc1cccc2nc(-c3ccc(-c4cccc(CNC(C)C)c4)s3)[nH]c12 | 3.77
Cc1cc(-c2cccc(CNCCc3ccc(Cl)cc3)c2)cnc1N | 7.77
Cc1ccc2nc(Cl)c3cc(C(=O)NCCCN4CCCC4)sc3c2c1 | 9.6
Cc1ccc(N2C(N)=NC(N)=NC2(C)C)cc1Cl | 8.05
CCCc1cc(Cc2cnc(N)nc2N)cc(CCC)c1OC | -2.49
CC(C)(C)c1cc2cc(Nc3ccnc4cc(-c5nccs5)ccc34)ccc2[nH]1 | 5.41
COc1ccc(O)c(C(=O)c2cc(C(=O)NC3CCCCC3)c(=O)n(C3CCCCC3)c2)c1 | 3.2
CCN(CC)CCOc1ccc(C(O)(C#CC(O)(c2ccc(C)cc2)c2ccc(OCCN(CC)CC)cc2)c2ccc(C)cc2)cc1 (stereo not drawn) | 1.02
